Screens (PubChem)
Rab9 promoter act = activates the Rab9 promoter; Huh7 Rab9 promoter-luciferase reporter, luminescence, 24 h; 2.8% of 320,000 active; Potency, µM (titrated, usually from 9.22 µM), inactives show top-dose activation, negative = inhibition, hits mostly activators; note: % of control where 0% means no effect; nearly all actives have a fitted effect of over 60% in size
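Cells were plated at 1500 per well in reduced-serum medium with 10% FBS and left 2 h. Compound in DMSO was then added for 24 h at 37 °C. Reporter signal was read by luminescence after 10 min with luciferase detection reagent.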
Luc counter = counter-screen: inhibitors of Kinase-Glo firefly luciferase. 0.28% of 200,000 active. Q27757. Potency, µM (series often up to 38.3 µM), for inactives: at the top dose activity change, negative = inhibition, actives largely listed as inhibitors. Kinase-Glo luciferase, ATP luminescence, 8 min; note: % is set by controls: 0 for no effect and ±100 for the full control effect; nearly all actives have a fitted effect of over 60% in size
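Luminescence was the read-out, taken after 8-minute incubation at ambient temperature. Luciferase turned over luciferin with 10 uM ATP in imidazole pH 7.2 buffer containing KCl, MgCl2, Tween 20 and BSA.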
SMN2 splice up = enhancers of SMN2 splice variant expression; HEK293 SMN2-luciferase splicing reporter, luminescence, 30-36 h; Potency, µM (highest dose often 46.1 µM), without a hit: at the top dose activity change, positive = activation, actives largely listed as activators; 2.8% of 210,000 active; AID 1458; note: % of control where 0% means no effect; nearly all actives have a fitted effect of over 55% in size
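HEK293 cells carry an SMN2 […]–luciferase reporter in which exon 7 inclusion puts luciferase in frame. Cells were plated 10-12 h before compound addition, then incubated 30-36 h at 37C. ONE-Glo luminescence was read; sodium butyrate at 4.5 mM final served as control.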
NPC1 prom act = activates the NPC1 promoter; Huh7 NPC1 promoter luciferase reporter, 24 h; Potency, µM (doses to about 9.22 µM), without a hit: at the highest dose activation, hits mostly activators; 2.4% of 320,000 active; AID 485313; note: % of control where 0% means no effect; nearly all actives have a fitted effect of over 60% in size
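Huh7 cells stably carrying NPC1 promoter–luciferase, plated in Opti-MEM with 10% FBS for 2 h, were exposed to compound in DMSO for 24 h at 37 °C; luciferase reagent was added for 10 min and luminescence read.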
ELG1 genotoxic = inducers of genotoxicity in HEK293T ELG1-luciferase cells; Potency, µM (series often up to 46 µM), inactives show top-dose activity change, positive = activation, actives largely listed as activators; 1.3% of 330,000 active; HEK293T ELG1-luciferase reporter, luminescence, 16 h; note: % of control where 0% means no effect; nearly all actives have a fitted effect of over 60% in size
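Cells (2,000/well) expressing the ELG1-luciferase fusion are dosed by pin tool and kept 16 hr at 37 °C, 5% CO2. Signal comes from ONE-Glo luciferase reagent after 30 min at room temperature.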
FLuc modulator = counter-screen for miR-21 project: firefly luciferase inhibitors or activators; Potency, µM (doses to about 57.5 µM), without a hit: at the top dose activity change, negative = inhibition, actives largely listed as inhibitors; P08659; 6.9% of 360,000 active; purified FLuc, Km substrates, luminescence inhibition; AID 588342;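 note: plate controls were vehicle for no effect and reference inhibitor for full effect; nearly all actives have a fitted effect of over 55% in size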
Target sequence (P08659 whole entry, looked up): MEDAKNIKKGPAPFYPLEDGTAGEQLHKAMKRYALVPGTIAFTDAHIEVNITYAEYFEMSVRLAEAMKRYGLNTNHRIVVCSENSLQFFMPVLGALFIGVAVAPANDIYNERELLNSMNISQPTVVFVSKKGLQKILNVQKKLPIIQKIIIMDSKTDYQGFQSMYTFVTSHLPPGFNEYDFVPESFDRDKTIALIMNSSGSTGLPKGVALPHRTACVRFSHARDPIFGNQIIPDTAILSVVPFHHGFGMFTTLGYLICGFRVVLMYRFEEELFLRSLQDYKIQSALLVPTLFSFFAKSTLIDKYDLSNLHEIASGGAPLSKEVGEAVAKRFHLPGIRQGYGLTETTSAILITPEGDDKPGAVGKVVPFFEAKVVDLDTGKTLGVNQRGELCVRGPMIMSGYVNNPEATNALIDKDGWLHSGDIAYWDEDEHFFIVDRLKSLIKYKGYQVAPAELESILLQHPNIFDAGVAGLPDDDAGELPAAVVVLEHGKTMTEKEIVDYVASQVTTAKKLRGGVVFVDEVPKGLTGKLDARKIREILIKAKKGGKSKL
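Purified P. pyralis luciferase, 10 nM final, with Km-level 10 uM D-luciferin and 10 uM ATP in 50 mM Tris acetate pH 7.5, 10 mM Mg acetate, 0.01% Tween-20, 0.05% BSA; 6-point qHTS titration about 60 µM downward; luminescence read.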
An asterisk follows results filed as active; ? = inconclusive; . = not tested or not shown; [ ] = dose if it differs, or a comment. An excerpt weighted towards active compounds, which were near 7.5% of everything screened. Calls come from the whole dose curve; as a rule, active = well fitted curve in the direction sought with a large enough effect; inconclusive = small, poorly fitted or top-dose-only effect, or another doubt; inactive = no such curve, though single readings can be large; an effect the other way counts as inactive or inconclusive. Potency is the fitted concentration of half-maximal effect.

SMILES | Rab9 promoter act | Luc counter | SMN2 splice up | NPC1 prom act | ELG1 genotoxic | FLuc modulator
Cc1cc(NC(=O)CSc2cn(CCNC(=O)c3ccccc3)c3ccccc23)no1 | -6% | 15% | -22% | -1% | -10% | 19µM*
O/N=C/c1cc(Br)cc(Br)c1OCc1ccccc1 | -8% | -5% | -20% | -8% | 1% | 4%
CCCN1C=CC(=C2C(=O)c3ccccc3C2=O)C=C1 | 0.0003µM* | 4.5µM* | -79% | 3.2e-05µM* | -7% | 0.067µM*
Cc1c(C)n(CCc2ccccc2)c2ncnc(NN)c12 | -14% | . | . | -26% | -3% | -15%
CCc1ccc(NS(=O)(=O)c2ccc3[nH]cc(C(=O)N4CCc5ccccc54)c(=O)c3c2)cc1 | 23% | -2% | ? | 12% | ? | 21µM*
CN1CCC(CNC(=O)c2ccc(Cc3nc4ccccc4[nH]3)cc2)CC1 | . | -4% | . | . | . | .
Cc1cc(C)c2c(N)c(C(=O)c3ccccc3)sc2n1 | -3% | . | . | -2% | -1% | ?
Cc1cccc(C(=O)N2CCC(N3CCN(Cc4ccc(F)cc4)C(=O)C3=O)CC2)c1 | . | . | . | . | . | -6%
O=C(CCN1C(=O)/C(=C/c2ccccc2Cl)SC1=S)NCCc1ccc(O)cc1 | -9% | . | . | -8% | -8% | 0%
COc1ccc(OCc2cc(C(=O)NC3Cc4ccccc4C3)no2)c(Cl)c1 | -10% | . | . | -24% | -5% | 3%
Nc1c(Cl)ncnc1N/N=C/c1cccc(O)c1 | -3% | . | . | 5% | 2% | 17µM*
COc1ccc(Cc2nc(C(=O)Nc3ccc(Cl)cc3)cs2)cc1 | 0% | -4% | -75% | -4% | ? | ?
Cc1ccc(C2c3[nH]c4ccccc4c3CCN2C(=O)CCc2ccccc2)cc1 (stereo unspecified) | . | . | . | . | . | -4%
COc1ccc(OCc2cc(C(=O)NCc3nc(C)cs3)no2)c(Cl)c1 | ? | . | . | ? | ? | 13µM*
O=C(CSc1nnc(NC(=O)c2ccccc2Cl)s1)Nc1ccc2c(c1)oc1ccccc12 | ? | -10% | 35µM* | 3.5µM* | ? | 0.95µM*
COc1cc(SC)ccc1C(=O)Nc1ncc(Cl)cc1Cl | 1.6µM* | -1% | 13µM* | 4µM* | ? | 2.4µM*
Cc1cc(C)nc(Nc2nc3ccccc3s2)n1 | ? | -2% | 3.2µM* | ? | ? | ?
Cc1nn(-c2ccccc2)c(C)c1-c1nnc(-c2c(C)nn(-c3ccccc3)c2C)o1 | -5% | . | . | -3% | -13% | ?
Cc1ccc(-n2nc(C(=O)Nc3ccc(F)cc3F)c3c4ccccc4n(C)c3c2=O)cc1 | . | . | 2% | . | . | -2%
O=C(CCNc1ccccc1)c1ccc2c(c1)OCO2 | 2.5µM* | 0% | 2% | 2.2µM* | ? | 4.8µM*
O=C(Cn1cc(C(=O)C(F)(F)F)c2ccccc21)N1CCCCCC1 | . | . | -18% | . | . | -7%
Cc1cccc(N/N=C/c2ccncc2)c1 | ? | . | . | ? | ? | 15µM*
COc1ccccc1CNC(=O)c1ccc(N2Cc3cccc(OC)c3Oc3ncccc32)s1 | . | . | . | . | . | -9%
O=[N+]([O-])c1ccccc1N/N=C/c1cc2ccccc2nc1Cl | ? | -6% | -16% | ? | ? | ?
CC1=C(C(=O)Nc2cccc(C(=O)NCc3ccc(F)cc3)c2)SCCO1 | -10% | . | . | -4% | -3% | -18%
O=[N+]([O-])c1ccccc1S(=O)(=O)Nc1cccc(-c2ccc(N3CCCC3)nn2)c1 | 20% | . | . | 23% | ? | 17µM*
COc1cc(/C=N/Nc2ccccc2[N+](=O)[O-])cc(OC)c1O | 1% | -20% | 8% | 2% | ? | ?
O=C(CN1C(=O)NC2(CCCCC2)C1=O)NCC(=O)Nc1ccc(F)c(F)c1 | 0% | . | . | 0% | -1% | 2%
Cc1ccc2nc(SC(C)C(=O)NC3CCCC3)[nH]c2c1 (stereo unspecified) | . | . | . | . | -5% | .
C=CCOc1ccc(/C(O)=C2/C(=O)C(=O)N(CCCn3ccnc3)C2c2cccs2)cc1 (stereo unspecified) | ? | 0% | 3% | 25% | 4% | 15µM*
